KCNQ2 enhance = potentiators of rat KCNQ2 potassium channel. Potassium voltage-gated channel subfamily KQT member 2 (Rattus norvegicus), O88943. CHO-K1 KCNQ2, FluxOR thallium flux fluorescence; active compounds read high. B-score at 10 µM. actives 0.54% (n = 310,000);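 active = fluorescence ratio B-score at least 3 SD of library B-scores, with initial fluorescence B-score within 3 of them, cut at about 5.3 in these data; same plate scores as AID 2156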;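 note: B-score of peak minus minimum over baseline fluorescence ratio after K+ and Tl+ stimulus; positive B-score means potentiation of KCNQ2 with more thallium influx and brighter signal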
Target sequence (O88943 whole entry, looked up): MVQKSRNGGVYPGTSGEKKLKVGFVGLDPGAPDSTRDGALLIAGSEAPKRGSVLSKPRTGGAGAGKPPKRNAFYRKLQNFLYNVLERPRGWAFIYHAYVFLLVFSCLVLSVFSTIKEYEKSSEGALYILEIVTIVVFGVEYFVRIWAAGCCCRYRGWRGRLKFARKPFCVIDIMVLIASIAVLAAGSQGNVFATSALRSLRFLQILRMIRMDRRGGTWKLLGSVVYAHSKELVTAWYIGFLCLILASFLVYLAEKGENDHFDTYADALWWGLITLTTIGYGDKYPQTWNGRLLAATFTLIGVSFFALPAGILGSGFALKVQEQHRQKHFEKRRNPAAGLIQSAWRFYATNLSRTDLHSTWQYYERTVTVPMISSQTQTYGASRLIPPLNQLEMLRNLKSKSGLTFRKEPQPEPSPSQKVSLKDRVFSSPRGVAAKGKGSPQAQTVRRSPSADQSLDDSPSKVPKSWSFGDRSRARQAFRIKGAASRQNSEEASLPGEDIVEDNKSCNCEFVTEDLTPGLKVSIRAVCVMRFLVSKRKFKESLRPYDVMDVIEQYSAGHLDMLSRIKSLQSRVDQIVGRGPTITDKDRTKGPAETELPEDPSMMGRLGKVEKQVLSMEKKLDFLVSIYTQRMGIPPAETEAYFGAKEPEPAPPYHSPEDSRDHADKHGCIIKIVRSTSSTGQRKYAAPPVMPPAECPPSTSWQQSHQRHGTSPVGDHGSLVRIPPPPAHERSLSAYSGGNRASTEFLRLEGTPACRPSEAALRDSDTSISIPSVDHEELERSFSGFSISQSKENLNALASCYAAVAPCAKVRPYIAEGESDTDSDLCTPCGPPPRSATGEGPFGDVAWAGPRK
KCNQ2 inh = rat KCNQ2 potassium channel inhibitors, primary screen, cell-based, CHO-K1, FluxOR thallium flux, B-score | Potassium voltage-gated channel subfamily KQT member 2 (Rattus norvegicus), O88943 | 20 min; active compounds read low | B-score at 10 µM | actives 1.1% (n = 310,000) | AID 2156, 2009;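 active = fluorescence ratio B-score at most minus 3 library SDs, with starting brightness B-score within 2 library SDs, cut at about -5.5 in these data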
Kir21 confirm = mouse Kir2.1 channel blockers, retest, confirmation, cell-based, FluxOR thallium flux, duplicate; shares compounds with KCNQ2 enhance; Kir2.1-expressing cells, FluxOR thallium flux fluorescence; active compounds read low; Tl flux remaining, % of negative control (active compounds read low), % at 10 µM; actives 41% (n = 2,300); AID 2032, 2009;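 active = Primary-screen hit whose thallium flux fell at least 3 control SD below untreated wells in both duplicates, with normal baseline fluorescence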;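 note: 0% = blank wells without stimulus and 100% = stimulated no-compound controls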
HEK293 ctr = parental HEK293 activity in Kir2.1 inhibitor counter-screen | AID 2105 | parental HEK293 cells, FluxOR thallium flux fluorescence; 0% = unstimulated blank wells | FluxOR signal as % of negative control (100 = no effect), % at 10 µM | shares compounds with KCNQ2 enhance | actives 19% (n = 2,300);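 active = dye signal at least 3 control SD above or below untreated wells in both duplicates, raw fluorescence within 3, either direction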;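 note: percent is based on the flux ratio of peak minus minimum fluorescence over baseline F0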
CHO-K1 ctr = nonspecific thallium flux increase in parental CHO-K1, confirmation, counter-screen for KCNQ2 potentiator project, cell-based, FluxOR thallium flux, duplicate | shares compounds with KCNQ2 enhance | parental CHO-K1 cells, FluxOR thallium flux fluorescence; zero = vehicle mean+3SD, 100% = vehicle-minus-blank window | activity increase over 3SD of controls, % at 10 µM | actives 43% (n = 1,200) | AID 2282, 2010;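 active = signal rise of at least 3 SD above the untreated control mean, in both duplicate wells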;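 note: counter screen of KCNQ2 potentiator hits so any rise reflects channel-independent effects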
KCNQ1 pot spec = human KCNQ1 channel potentiation off-target, confirmation, selectivity assay for KCNQ2 potentiator project, cell-based, CHO, FluxOR thallium flux; shares compounds with KCNQ2 enhance; CHO KCNQ1 stable, FluxOR thallium flux fluorescence; beyond 3SD, as % of vehicle-control signal; activation over 3SD threshold, % at 10 µM; actives 28% (n = 1,200); AID 2283, 2010;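 active = fluorescence ratio rise of at least 3 SD of vehicle wells above their mean, in both replicate wells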;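 note: 0% = vehicle mean plus 3 SD and 100% = vehicle minus unstimulated blank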
KCNQ2 pot conf = rat KCNQ2 channel potentiators, confirmation, cell-based, CHO, FluxOR thallium flux, duplicate; CHO-KCNQ2 cells, FluxOR thallium flux fluorescence; AID 2287, 2010; actives 68% (n = 1,200); potentiation, less the hit threshold, % at 10 µM; shares compounds with KCNQ2 enhance;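 active = fluorescence ratio rising 3 SD or more over the vehicle control mean in both replicates, plus primary screen hit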;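 note: peak minus minimum thallium fluorescence divided by baseline after K/Tl stimulus; 0% = vehicle mean plus 3 SD and 100% = vehicle minus unstimulated blank difference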
Kir2-1 sel = mouse Kir2.1 channel activation off-target, confirmation, selectivity assay for KCNQ2 potentiator project, cell-based, HEK293, FluxOR thallium flux; HEK293 Kir2.1, FluxOR thallium flux fluorescence; shares compounds with KCNQ2 enhance; activity over 3SD threshold, % at 10 µM; actives 2% (n = 1,200);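 active = fluorescence ratio rise of at least 3 SD above the vehicle-control mean, seen in both replicates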;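 note: 0% = vehicle mean plus 3 SD and 100% = vehicle minus no-stimulus blank window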
KCNQ2 W236L MoA = potentiators of retigabine-insensitive KCNQ2 W236L, mechanism study for KCNQ2 potentiator project, cell-based, rat KCNQ2 W236L, CHO, automated patch clamp. current increase over 3SD of negative controls (%), active compounds read high, % at 25 µM. AID 2558, 2010. actives 10% (n = 940). automated patch clamp current. shares compounds with KCNQ2 enhance;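 active = current increase at least 3 SD of the untreated controls above them in both duplicate recordings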
* = called active by the depositor; i = inactive; . = no result given. A selection: hits, their analogues and other compounds. The true share with any hit is near 1.6%.

SMILES	KCNQ2 enhance	KCNQ2 inh	Kir21 confirm	HEK293 ctr	CHO-K1 ctr	KCNQ1 pot spec	KCNQ2 pot conf	Kir2-1 sel	others
CC1CCCN(CCCNC(=O)c2nn(C)c3c2CS(=O)(=O)c2ccccc2-3)C1 (stereo not given)	0.81	i	.	.	.	.	.	.
O=C(CSc1nnc(-c2cccnc2)n1Cc1ccco1)c1ccc2ccccc2c1	.	i	.	.	.	.	.	.
N#Cc1cc2cc3ccccc3nc2n2c(=O)c3ccccc3nc12	.	i	.	.	.	.	.	.
CCOC(=O)Cn1c(=N)n(CCOc2ccc3ccccc3c2)c2ccccc21	.	i	28%*	i	.	.	.	.
COc1ccccc1CN1CC(C(=O)NCc2cnn(C)c2)CCC1=O (stereo not given)	.	i	.	.	.	.	.	.
O=C(NCc1csc2ccc(Cl)cc12)Nc1ccccc1	.	i	.	.	.	.	.	.
CC(=O)C1=C(C)NC(SCC(=O)c2ccc(C)cc2)=C(C#N)C1c1ccco1 (stereo not given)	12*	i	i	i	-12	-20	-22	-46
Cc1cc(N)ccc1NC(=O)CN1CCCC1	.	i	.	.	.	.	.	.
O=C(O)CCCNC(=O)Nc1ccccc1	0.71	i	.	.	.	.	.	.
c1ccc2c(c1)[nH]c1c3ccccc3sc21	2.8	i	.	.	.	.	.	.
CN(C)CCCN(C(=O)c1ccc2c(c1)OCCO2)c1nc2ccc(Cl)cc2s1	.	i	54%*	i	.	.	.	.
O=C(Cc1ccccc1)N/N=C/c1cc(Br)cc(Br)c1O	7*	i	i	i	4.9*	-25	-9	-36	KCNQ2 W236L MoA=i
COCCn1c(SCC(=O)N2CCCc3ccccc32)nc2c(c1=O)SC(C)C2 (stereo not given)	.	i	.	.	.	.	.	.
CC(=O)N1CCc2c(sc3c2c(=O)n(Cc2ccccc2)c(=O)n3CC(=O)NCC2CCCO2)C1 (stereo not given)	.	i	.	.	.	.	.	.
C=CCNC(=S)Nc1sc2c(c1C(=O)OCC)CC(C(C)C)OC2 (stereo not given)	8.8*	i	i	197%*	22*	84*	14*	-31	KCNQ2 W236L MoA=i
COc1ccc(S(=O)(=O)NCCSCc2ccco2)cc1Cl	0.75	i	58%*	i	.	.	.	.
O=[N+]([O-])c1c(NCCCO)cc(Sc2nc3ccccc3s2)c2nonc12	.	i	.	.	.	.	.	.
COC(=O)c1cn(NC(=O)CC2CCCCC2)c(=O)c2ccccc12	14*	i	i	i	-10	-15	75*	-31	KCNQ2 W236L MoA=i
O=c1cc(N2CCCCC2)c(-c2ccccc2)nn1Cc1ccccc1Cl	.	i	.	.	.	.	.	.
O=c1[nH]c2cc3c(cc2cc1CN(CCO)S(=O)(=O)c1ccccc1)OCCO3	.	i	.	.	.	.	.	.
CC(C)(C)n1nnnc1C(c1cccs1)N(Cc1ccccc1)Cc1cccnc1 (stereo not given)	.	i	.	.	.	.	.	.
CC(C)O/C(=N\S(=O)(=O)c1ccc(Cl)cc1)c1ccccc1	.	i	66%*	i	.	.	.	.
CC1=C(C)/C(=N\OS(=O)(=O)c2ccccc2)C=CC1=O	6.9*	i	69%*	i	17*	-17	28*	-64	KCNQ2 W236L MoA=57%*
N#Cc1c(NCCN)nc(-c2ccccc2)c2c1CCCC2	.	i	46%*	i	.	.	.	.
OCc1ccc(O)c2ncccc12	.	i	.	.	.	.	.	.
SMILES	KCNQ2 enhance	KCNQ2 inh	Kir21 confirm	HEK293 ctr	CHO-K1 ctr	KCNQ1 pot spec	KCNQ2 pot conf	Kir2-1 sel	others
CCN(c1nc(N)c(C(=O)N=C(N)N)nc1Cl)C(C)C	5.3*	i	42%*	i	9.8*	-9	-2	-94	KCNQ2 W236L MoA=i
O=C(NCCc1ccc(Cl)cc1)c1cc(-c2ccncc2)nc2ccccc12	.	i	.	.	.	.	.	.
COc1ccccc1CC(=O)N1CCCc2cc(C)ccc21	.	i	i	i	.	.	.	.
Cn1c(SCC(=O)c2ccccc2)nnc1-c1ccc(O)cc1	0.82	i	.	.	.	.	.	.
CCOC(=O)c1sc(S(C)(=O)=O)c2c1CCc1conc1-2	0.9	i	.	.	.	.	.	.
Cc1ccc(C(C)C)cc1S(=O)(=O)NCc1ccccn1	.	i	67%*	i	.	.	.	.
CC(=O)Nc1ccc(S(=O)(=O)N(Cc2ccccc2)c2ccccn2)cc1	.	i	.	.	.	.	.	.
Cc1c(C(=O)OCC(=O)NC(C)c2ccccc2)oc2ccccc12 (stereo not given)	.	i	.	.	.	.	.	.
COc1ccccc1OCCCCn1c(C(C)O)nc2ccccc21 (stereo not given)	0.34	i	.	.	.	.	.	.
COc1ccc(N2CCN(C(=O)c3oc4ccccc4c3NC(=O)Cc3ccc(OC)c(OC)c3)CC2)cc1	.	i	.	.	.	.	.	.
O=C(NC(=S)Nc1ccc(N2CCCCC2)cc1)c1ccco1	8.5*	i	i	i	99*	4.1*	40*	-25	KCNQ2 W236L MoA=i
COc1ccccc1CNC(=O)CSCc1cnn(-c2ccccc2)c1-n1cccc1	.	i	i	i	.	.	.	.
Cc1cc(NCCOCCO)n2ncc(-c3ccc(Cl)cc3)c2n1	6.2*	i	i	i	2.2*	-11	4.4*	-44	KCNQ2 W236L MoA=i
CCS(=O)(=O)c1nc(S(=O)(=O)c2ccc(C)cc2)c(N2CCC3(CC2)OCCO3)s1	0.89	i	.	.	.	.	.	.
Cc1cccc(-c2cc(C(=O)NCc3ccccn3)c3ccccc3n2)c1	.	i	.	.	.	.	.	.
O=C(CSCc1ccco1)N1CCc2ccccc21	1.3	i	.	.	.	.	.	.
CC(C)Nc1ccc(Cl)cc1[N+](=O)[O-]	.	i	.	.	.	.	.	.
Cc1cc(NC(=O)CCC(=O)N(Cc2cccnc2)C(C(=O)NC(C)(C)C)c2ccccc2Cl)no1 (stereo not given)	0.02	i	.	.	.	.	.	.
Cc1ccc(S(=O)(=O)NC(C)c2ccccc2)cc1[N+](=O)[O-] (stereo not given)	0.61	i	46%*	i	.	.	.	.
COc1ccc(C2c3ccc4ccccc4c3Oc3ncn(CCCN(C)C)c(=N)c32)cc1 (stereo not given)	-6.1	-6.1*	36%*	i	.	.	.	.
COc1ccc(-c2cc(C)no2)cc1S(=O)(=O)N(C)c1ccc(C)c(C)c1	.	i	.	.	.	.	.	.
O=C1NC(=O)/C(=C\c2ccc(OCc3ccccc3)cc2)S1	8*	i	i	i	-9	-32	-13	-36
Cc1nnnn1/C(=C\c1ccccc1)C(=O)OCC(=O)Nc1ccc(Cl)cc1F	.	i	i	i	.	.	.	.

Compound activity from PubChem BioAssay.
